Measured values: PubChem BioAssay (NCI)
Compounds without any hit were thinned out: in the full panel of roughly 83,000, 20% have a hit.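 For each line, cells grew in 96-well plates with the test compound present at a single concentration for 48 hours.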 Active and inactive are the calls of the source. How the source made its calls: active means growth percent below 10; inactive means the rest.

What was measured:
Assay in all cases: NCI-60 one-dose screen, 48 h (100 = growth as untreated, 0 = no growth, -100 = all killed)
SR leukemia = conditions: 10 µM unless noted
RPMI-8226 leukemia = conditions: 10 µM unless noted
OVCAR-8 ovarian = conditions: 10 µM unless noted
OVCAR-5 ovarian = conditions: 10 µM unless noted
OVCAR-4 ovarian = conditions: 10 µM unless noted
SK-OV-3 ovarian = conditions: 10 µM unless noted
IGROV1 ovarian = conditions: 10 µM unless noted
OVCAR-3 ovarian = conditions: 10 µM unless noted
HS 578T breast = conditions: 10 µM
NCI/ADR-RES ovarian = conditions: 10 µM unless noted

Measured: growth

COc1ccc(-c2nn(-c3cccc(Cl)c3)cc2/C=C2\C(=N)N(c3ccccc3)N=C2N)cc1
inactive: SR leukemia 17.9% | RPMI-8226 leukemia 47.3% | OVCAR-8 ovarian 42.3% | OVCAR-5 ovarian 39.8% | OVCAR-4 ovarian 71.6% | SK-OV-3 ovarian 91.3% | IGROV1 ovarian 27.9% | OVCAR-3 ovarian 38.8% | HS 578T breast 82.1% | NCI/ADR-RES ovarian 34.7%

O=C(NC1CC1)c1ccc(-c2nc3ccc4[nH]ncc4c3c3c2CCCC3)cc1
active: SK-OV-3 ovarian -7.43% | HS 578T breast 4.47%
inactive: SR leukemia 32.2% | RPMI-8226 leukemia 50.5% | OVCAR-8 ovarian 38.8% | OVCAR-5 ovarian 75.2% | OVCAR-4 ovarian 61.6% | IGROV1 ovarian 22.7% | OVCAR-3 ovarian 58% | NCI/ADR-RES ovarian 72.1%

COc1ccc(C(=O)c2c(N)nc3n2CCCC3)cc1OC
inactive: SR leukemia 84.3% | RPMI-8226 leukemia 99.3% | OVCAR-8 ovarian 95.4% | OVCAR-5 ovarian 111% | OVCAR-4 ovarian 107% | SK-OV-3 ovarian 105% | IGROV1 ovarian 99.4% | OVCAR-3 ovarian 109% | HS 578T breast 108% | NCI/ADR-RES ovarian 107%

NC(N)=N/N=C/c1ccccc1
inactive: SR leukemia 96% | RPMI-8226 leukemia 89.1% | OVCAR-8 ovarian 99.5% | OVCAR-5 ovarian 93.2% | OVCAR-4 ovarian 101% | SK-OV-3 ovarian 101% | IGROV1 ovarian 108% | OVCAR-3 ovarian 99.5% | HS 578T breast 101% | NCI/ADR-RES ovarian 104%

CCCCNCC(O)c1cc2c(Cl)cc(Cl)cc2c2cc(C(F)(F)F)ccc12 (stereo not given)
active: SR leukemia -68% | RPMI-8226 leukemia -38.8% | OVCAR-8 ovarian -56% | OVCAR-5 ovarian -81.2% | OVCAR-4 ovarian -89.7% | SK-OV-3 ovarian -22.8% | IGROV1 ovarian -65.2% | OVCAR-3 ovarian -91.1% | HS 578T breast -51.6% | NCI/ADR-RES ovarian -64%

CC(=O)c1c(C)nc(-c2cc(C)cc(Cl)c2)nc1-c1cccc(Oc2ccccc2)c1
inactive: SR leukemia 10.1% | RPMI-8226 leukemia 46.4% | OVCAR-8 ovarian 91.8% | OVCAR-5 ovarian 107% | OVCAR-4 ovarian 85.1% | SK-OV-3 ovarian 84% | IGROV1 ovarian 77.7% | OVCAR-3 ovarian 38.6% | HS 578T breast 59.8% | NCI/ADR-RES ovarian 25.1%

O=C(Nc1ccc(OS(=O)(=O)c2ccc(F)cc2)cc1)C12CC3CC(CC(C3)C1)C2
inactive: SR leukemia 36.3% | RPMI-8226 leukemia 12.3% | OVCAR-8 ovarian 72.4% | OVCAR-5 ovarian 100% | OVCAR-4 ovarian 54.4% | SK-OV-3 ovarian 74.9% | IGROV1 ovarian 90.2% | OVCAR-3 ovarian 78.2% | HS 578T breast 75.8% | NCI/ADR-RES ovarian 60.2%
